Where a chain is given by its changes, count along the chain named. Whole data set: some 16,000 sequences, median “ka relative to ugcaugu” near 0.0091, cut for the highest 2% near 0.032. What follows is part of a selection rich in the highest values, with near analogues and random picks from the rest.
T1: RBFOX1 RRM (Homo sapiens, UniProt Q9NWB1 109-208)
T1 sequence: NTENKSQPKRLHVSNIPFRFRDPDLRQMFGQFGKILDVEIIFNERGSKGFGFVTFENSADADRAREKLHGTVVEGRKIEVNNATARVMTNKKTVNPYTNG

B1: UAACCGC (DNA:RNA)
RNA: GGGAGACCGGAAUUCAGAUUGUCCUAACCGCUUAAAUCCCGUCGUAGCCACCA
DNA 1: CAATCTGAATTCCGGTCTCCC
DNA 2: TGGTGGCTACGACGGGATT
B2: CAACUUU (DNA:RNA)
RNA: B1 RNA with U25C, C29U, G30U, C31U
DNA 1: CAATCTGAATTCCGGTCTCCC
DNA 2: TGGTGGCTACGACGGGATT
B3: UUGCAAU (DNA:RNA)
RNA: B1 RNA with A26U, A27G, C29A, G30A, C31U
DNA 1: CAATCTGAATTCCGGTCTCCC
DNA 2: TGGTGGCTACGACGGGATT
B4: CACCGUG (DNA:RNA)
RNA: B1 RNA with U25C, A27C, C29G, G30U, C31G
DNA 1: CAATCTGAATTCCGGTCTCCC
DNA 2: TGGTGGCTACGACGGGATT
B5: AGUCCAG (DNA:RNA)
RNA: B1 RNA with U25A, A26G, A27U, G30A, C31G
DNA 1: CAATCTGAATTCCGGTCTCCC
DNA 2: TGGTGGCTACGACGGGATT
B6: AGGCAGA (DNA:RNA)
RNA: B1 RNA with U25A, A26G, A27G, C29A, C31A
DNA 1: CAATCTGAATTCCGGTCTCCC
DNA 2: TGGTGGCTACGACGGGATT
B7: AGAGAAG (DNA:RNA)
RNA: B1 RNA with U25A, A26G, C28G, C29A, G30A, C31G
DNA 1: CAATCTGAATTCCGGTCTCCC
DNA 2: TGGTGGCTACGACGGGATT
B8: CCGGGUU (DNA:RNA)
RNA: GGGAGACCGGAAUUCAGAUUGUCCCCGGGUUUUAAAUCCCGUCGUAGCCACCA
DNA 1: CAATCTGAATTCCGGTCTCCC
DNA 2: TGGTGGCTACGACGGGATT
B9: GGAGUUU (DNA:RNA)
RNA: B8 RNA with C25G, C26G, G27A, G29U
DNA 1: CAATCTGAATTCCGGTCTCCC
DNA 2: TGGTGGCTACGACGGGATT
B10: ACCGGGU (DNA:RNA)
RNA: B8 RNA with C25A, G27C, U30G
DNA 1: CAATCTGAATTCCGGTCTCCC
DNA 2: TGGTGGCTACGACGGGATT
B11: GGGUUUU (DNA:RNA)
RNA: B8 RNA with C25G, C26G, G28U, G29U
DNA 1: CAATCTGAATTCCGGTCTCCC
DNA 2: TGGTGGCTACGACGGGATT
B12: GGGAGUU (DNA:RNA)
RNA: B8 RNA with C25G, C26G, G28A
DNA 1: CAATCTGAATTCCGGTCTCCC
DNA 2: TGGTGGCTACGACGGGATT
B13: CGGGUUU (DNA:RNA)
RNA: B8 RNA with C26G, G29U
DNA 1: CAATCTGAATTCCGGTCTCCC
DNA 2: TGGTGGCTACGACGGGATT
B14: GUCGGGU (DNA:RNA)
RNA: B8 RNA with C25G, C26U, G27C, U30G
DNA 1: CAATCTGAATTCCGGTCTCCC
DNA 2: TGGTGGCTACGACGGGATT
B15: GGGUUUG (DNA:RNA)
RNA: B8 RNA with C25G, C26G, G28U, G29U, U31G
DNA 1: CAATCTGAATTCCGGTCTCCC
DNA 2: TGGTGGCTACGACGGGATT
B16: GGGGAGU (DNA:RNA)
RNA: B8 RNA with C25G, C26G, G29A, U30G
DNA 1: CAATCTGAATTCCGGTCTCCC
DNA 2: TGGTGGCTACGACGGGATT
B17: GUCCGGG (DNA:RNA)
RNA: B1 RNA with U25G, A26U, A27C, C29G, C31G
DNA 1: CAATCTGAATTCCGGTCTCCC
DNA 2: TGGTGGCTACGACGGGATT
B18: GGGUUGU (DNA:RNA)
RNA: B8 RNA with C25G, C26G, G28U, G29U, U30G
DNA 1: CAATCTGAATTCCGGTCTCCC
DNA 2: TGGTGGCTACGACGGGATT
B19: GUUUGGG (DNA:RNA)
RNA: B8 RNA with C25G, C26U, G27U, G28U, U30G, U31G
DNA 1: CAATCTGAATTCCGGTCTCCC
DNA 2: TGGTGGCTACGACGGGATT
B20: UAAUAUG (DNA:RNA)
RNA: B1 RNA with C28U, C29A, G30U, C31G
DNA 1: CAATCTGAATTCCGGTCTCCC
DNA 2: TGGTGGCTACGACGGGATT

Molecular target: T1, RBFOX1 RRM
Assay: EMSA; HiTS-Eq, 1 nM pool, 10 min; buffer printed only for the single-RNA assays: 10 mM Tris pH 7.5, 150 mM NaCl, 3.4 mM EDTA, 0.001% NP-40, 30 C
Conditions: tags: His6 N-terminal (pET28a); label: 5' 32P
Method in brief: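 Purified wild-type or mutant RbFox RRM at increasing concentrations was equilibrated with 1 nM of 5′-radiolabelled RNA carrying 7 randomized nucleotides for 10 min in 50 µL. Unbound RNA was separated by 8% native PAGE and sequenced. Relative association constants came from read-count changes of each RNA species compared with the control reaction, normalised to the cognate motif.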

Binder	binding signal
B1	0.0039 KA relative to UGCAUGU
B2	0.000994 KA relative to UGCAUGU
B3	0.0162 KA relative to UGCAUGU
B4	0.0057 KA relative to UGCAUGU
B5	0.00711 KA relative to UGCAUGU
B6	0.00971 KA relative to UGCAUGU
B7	0.00984 KA relative to UGCAUGU
B8	0.0196 KA relative to UGCAUGU
B9	0.0247 KA relative to UGCAUGU
B10	0.013 KA relative to UGCAUGU
B11	0.0323 KA relative to UGCAUGU
B12	0.0324 KA relative to UGCAUGU
B13	0.0393 KA relative to UGCAUGU
B14	0.0137 KA relative to UGCAUGU
B15	0.0349 KA relative to UGCAUGU
B16	0.0316 KA relative to UGCAUGU
B17	0.00708 KA relative to UGCAUGU
B18	0.0284 KA relative to UGCAUGU
B19	0.0128 KA relative to UGCAUGU
B20	0.0114 KA relative to UGCAUGU

Reference: article PMC9911399, “Two distinct binding modes provide the RNA-binding protein RbFox with extraordinary sequence specificity”
